Bioassay records (PubChem)
This is a sample that favours compounds with a hit; in the whole collection about 11% have one here.
HP1b binding inh: blocks HP1-beta chromodomain binding to methylated histone tails; 0.56% of 390,000 active; AID 540317; AlphaScreen HP1-beta / biotin-H3K9me3 peptide binding; P83916; Potency, µM (highest dose often 114 µM), hits mostly inhibitors; note: nearly all actives have a fitted effect of over 70% in size
Target sequence (P83916 whole entry, looked up): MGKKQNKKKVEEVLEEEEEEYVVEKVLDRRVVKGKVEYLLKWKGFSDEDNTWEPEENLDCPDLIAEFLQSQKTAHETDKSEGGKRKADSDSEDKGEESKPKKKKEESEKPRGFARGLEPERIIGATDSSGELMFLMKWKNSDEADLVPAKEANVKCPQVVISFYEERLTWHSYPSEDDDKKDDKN
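Compound inhibition of the preformed complex between 50 nM HP1-beta and 50 nM biotinylated H3K9me3 peptide was read by AlphaScreen. Buffer was PBS pH 7.4 with 0.01% Tween-20. Incubations ran 30 min at room temperature, with 10 ug/mL donor/acceptor beads.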
L3MBTL1 inh: blocks human L3MBTL1. AID 485360. Potency, µM (series often up to 57.1 µM), usual class: inhibitors. Q9Y468. AlphaScreen L3MBTL1–H3K9me1 peptide binding. 0.66% of 230,000 active; note: nearly all actives have a fitted effect of over 60% in size
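L3MBTL1 (50 nM) pre-complexed 30 min with biotinylated H3(1-15)K9me1 peptide (75 nM), then compounds added for 30 min at room temperature; AlphaScreen streptavidin donor/nickel chelate acceptor beads (10 ug/mL final) read after 30 min dark incubation.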
G9a block: inhibitors of human histone lysine methyltransferase G9a; Q96KQ7; G9a H3K9 monomethylation, AlphaScreen, 2 h; Potency, µM (titrated, usually from 102 µM), usual class: inhibitors; 8.8% of 350,000 active; note: nearly all actives have a fitted effect of over 75% in size
Target sequence (Q96KQ7 913-1193 limits assumed): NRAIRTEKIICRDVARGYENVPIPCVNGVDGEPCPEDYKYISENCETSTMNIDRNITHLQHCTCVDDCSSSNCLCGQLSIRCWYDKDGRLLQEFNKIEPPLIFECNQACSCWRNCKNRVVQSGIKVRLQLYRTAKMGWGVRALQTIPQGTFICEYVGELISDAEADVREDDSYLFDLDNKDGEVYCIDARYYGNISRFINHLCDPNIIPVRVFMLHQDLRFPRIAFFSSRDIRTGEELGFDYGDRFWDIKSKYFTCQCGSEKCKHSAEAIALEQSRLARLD
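Compounds were preincubated with 20 nM G9a for 15 min, after which biotinylated H3K9 peptide (500 nM) and SAM (20 uM) started a 2 h room-temperature reaction. Monomethylated product was quantified by antibody-based AlphaScreen chemiluminescence.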
BAZ2B block: inhibitors of human BAZ2B bromodomain; AlphaScreen BAZ2B-H3K14Ac peptide displacement; Potency, µM (top dose mostly 114 µM), most hits filed as inhibitors; 4.4% of 360,000 active; note: nearly all actives have a fitted effect of over 60% in size
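Multi-concentration screen (max 110 uM) measuring displacement of acetylated histone H3 peptide from BAZ2B by AlphaScreen, using 50 nM protein, 50 nM peptide and 10 ug/mL streptavidin donor plus Ni-chelate acceptor beads.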
JMJD2A Tudor: blocks the human JMJD2A Tudor domain; O75164; AlphaScreen JMJD2A-Tudor / H3K4me3 peptide binding; Potency, µM (doses to about 114 µM), hits mostly inhibitors; 4.4% of 390,000 active; AID 504339; note: nearly all actives have a fitted effect of over 50% in size
Large screens that a line does not name were inactive; ! = not active in a repeat. Calls come from the whole dose curve; as a rule, active = well fitted inhibition curve with a large enough effect; inconclusive = small, poorly fitted or top-dose-only effect; inactive = no such curve, though single readings can be large or run the other way.

Cc1ccc(/C=N/c2sc3c(c2C#N)CCCCC3)o1	HP1b binding inh inconclusive, G9a block 14µM, BAZ2B block 28µM, JMJD2A Tudor 56µM
CCCCC(=O)Nc1ccc(C(=O)OCc2cc(=O)n3ccsc3n2)cc1	none (no result: L3MBTL1 inh)
OCC1OC(n2cnc3c(=S)nc[nH]c32)CC1O (centres undefined)	HP1b binding inh inconclusive, JMJD2A Tudor 2.82µM (no result: L3MBTL1 inh, G9a block, BAZ2B block)
CC1=C(C(=O)NCc2cccc(Cl)c2)C2(CCCCCC2)OC1=O	none (no result: L3MBTL1 inh)
COc1ccc(C(=O)Cn2c(C)nc([N+](=O)[O-])c2Br)cc1	none
CCNc1ncc2nc(CCc3ccccc3)c(=O)n(Cc3cccc(OC)c3)c2n1	none (no result: HP1b binding inh, L3MBTL1 inh, BAZ2B block, JMJD2A Tudor)
CCN(CCCNC(=O)c1[nH]c(C)c(C(C)=O)c1C)c1ccccc1	G9a block 14.1µM, BAZ2B block 50.1µM, JMJD2A Tudor inconclusive
COc1ccc(NC2CCCN(C(=O)CSc3ccccc3)C2)cc1 (centres undefined)	G9a block 35µM, BAZ2B block inconclusive, JMJD2A Tudor inconclusive (no result: L3MBTL1 inh)
CCc1nnc(NC(=O)CN2CCN(c3ccccc3OC)CC2)s1	HP1b binding inh inconclusive, G9a block inconclusive, JMJD2A Tudor 56.2µM
CN(C)C(CNC(=O)C1CCCN1C(=O)c1cccs1)c1ccccc1 (centres undefined)	none (no result: G9a block, BAZ2B block)
NC(=NCc1ccc(Cl)cc1Cl)NC(=O)c1nc(Cl)c(N)nc1N	none (no result: HP1b binding inh, L3MBTL1 inh, BAZ2B block, JMJD2A Tudor)
O=C(/C=C/c1ccco1)NC(=S)Nc1cccc(-c2nc3ccccc3o2)c1	G9a block inconclusive, BAZ2B block 44.7µM, JMJD2A Tudor 50.1µM
O=C(NNC(=S)Nc1ccccc1)Nc1ccccc1	none (no result: G9a block)
CCOc1ccc(NC(=O)Cc2ccccc2)c([N+](=O)[O-])c1	L3MBTL1 inh 5.01µM, BAZ2B block inconclusive
[O-]C(=C(C(=S)Nc1cccc2ccccc12)[n+]1cccc(CO)c1)c1ccc(Cl)s1	none (no result: L3MBTL1 inh, G9a block, BAZ2B block)
CC(OC(=O)CCCC(=O)Nc1ccc(F)cc1)C(=O)c1ccccc1 (centres undefined)	none (no result: L3MBTL1 inh)
O=C1CN(C(=O)COc2ccc(Cl)cc2Cl)C(c2ccc(F)cc2)c2cc(F)ccc2N1 (centres undefined)	none (no result: L3MBTL1 inh)
C/C(=N\NC(=O)CSc1nc2ccccc2o1)c1ccc(O)cc1	G9a block 16µM
Cc1nc2c(o1)CCc1ccccc1C2N1CCN(C)CC1 (centres undefined)	L3MBTL1 inh inconclusive, JMJD2A Tudor 89.1µM!
COc1ccc(S(=O)(=O)NNc2nc(C)cc(C)n2)cc1Br	G9a block 22µM
N#CCCN(C(=S)Nc1ccc(S(=O)(=O)N2CCOCC2)cc1)c1ccccc1F	G9a block 45µM
COc1ccc(NC(=O)C2CCCO2)cc1 (centres undefined)	none
COc1ccc(C(=O)N/N=C/c2ccc(N3CCOCC3)o2)cc1OC	G9a block 8.91µM (no result: L3MBTL1 inh)
CCc1nc2ccc(C(=O)NCCc3ccco3)cc2nc1CC	none (no result: L3MBTL1 inh)
O=S(=O)(c1ccc(NC(=S)Nc2ccc3c(c2)OCO3)cc1)N1CCOCC1	G9a block inconclusive
COc1ccc(Cl)cc1NC(=O)C(C)N1CCN(C/C=C/c2ccccc2)CC1 (centres undefined)	HP1b binding inh 13µM, G9a block inconclusive, BAZ2B block 50µM, JMJD2A Tudor 3.5µM (no result: L3MBTL1 inh)
CC(C)=NNc1nc2c(c(=O)[nH]c(=O)n2C)n1CCc1ccccc1	HP1b binding inh inconclusive, G9a block 45µM, BAZ2B block inconclusive
CCOC(=O)c1ccc(N2C(=O)CC(N3CCCC(C)C3)C2=O)cc1 (centres undefined)	G9a block 10µM (no result: L3MBTL1 inh)
COC(=O)Nc1sc2c(c1C(=O)NCc1ccco1)CCC2	L3MBTL1 inh inconclusive, BAZ2B block inconclusive, JMJD2A Tudor 56µM
CC(C)Oc1cccc(C(=O)Nc2ccc3oc(-c4ccccc4)nc3c2)c1	none (no result: L3MBTL1 inh)
CC(CCc1ccccc1)NCc1cccc2ccccc12 (centres undefined)	G9a block inconclusive, JMJD2A Tudor 25µM
CCc1ccc(-n2nc(C)c3c(C(=O)Nc4cc(OC)cc(OC)c4)cc(C)nc32)cc1	none (no result: L3MBTL1 inh)
CCOc1ccc(Oc2nc(NCC(C)C)nc(N3CCOCC3)n2)nn1	none (no result: L3MBTL1 inh)
CC(=O)c1c(C)oc2c(Br)cc(NS(=O)(=O)c3ccc(Br)cc3)cc12	G9a block inconclusive (no result: L3MBTL1 inh)
COc1ccc2[nH]c(C)c(C(=O)CN3CCN(C(=O)c4ccco4)CC3)c2c1	G9a block 50µM
Cc1ccc(NC(=O)CSc2nnc(-c3ccc([N+](=O)[O-])cc3)o2)c(C)c1	BAZ2B block inconclusive (no result: L3MBTL1 inh)
CSc1nnc(Nc2ccccc2C)s1	G9a block 28µM (no result: L3MBTL1 inh)
Cn1sc(NC(=O)c2ccc(Cl)cc2)nc1=O	G9a block 40µM
O=C(O)c1cccc(-n2c(/C=C/c3ccc([N+](=O)[O-])cc3)nc3ccccc3c2=O)c1	G9a block 70.8µM
COc1ccc2oc(=O)c(C(=O)N3CCN(C(=O)c4ccco4)CC3)cc2c1	G9a block 18µM, JMJD2A Tudor 79µM (no result: L3MBTL1 inh)
CCOc1ccc(OCCC(=O)NNC(=O)c2nn(C)c(=O)c3ccccc23)cc1	G9a block inconclusive, BAZ2B block 71µM, JMJD2A Tudor inconclusive (no result: L3MBTL1 inh)
CC1=C(C#N)C(=O)N(C2CCS(=O)(=O)C2)C(=O)/C1=C\c1ccco1 (centres undefined)	G9a block 5µM, BAZ2B block 7.1µM (no result: HP1b binding inh, L3MBTL1 inh, JMJD2A Tudor)
S=c1[nH]nc(-c2cccnc2)n1-c1ccc2c(c1)OCCO2	G9a block 31.6µM, JMJD2A Tudor 25.1µM
Nc1c(Br)cc(Br)c2cccnc12	none (no result: L3MBTL1 inh, G9a block, BAZ2B block)
Cn1nc(C(=O)NCc2ccccn2)c2ccccc2c1=O	BAZ2B block inconclusive, JMJD2A Tudor 22µM
CC(=O)OCC(NC(=O)C1CCCN1C(=O)OC(C)(C)C)C1OC(n2cc(F)c(=O)[nH]c2=O)C(OC(C)=O)C1OC(C)=O (centres undefined)	none (no result: L3MBTL1 inh, G9a block, BAZ2B block)
Cc1cccc(-n2cc(-c3ccccc3)c3c(NC(C)C)ncnc32)c1	none (no result: L3MBTL1 inh)
Cn1cc(/C=C2\SC(=O)N(c3ccccc3)C2=O)c2ccccc21	none
c1c[nH]c(CN2CCN(Cc3ncc[nH]3)CC2)n1	JMJD2A Tudor 14µM (no result: L3MBTL1 inh, G9a block, BAZ2B block)
N#Cc1c(-c2ccccc2)nc(SCC(=O)N(c2ccccc2)c2ccccc2)[nH]c1=O	G9a block inconclusive
CCn1c(CNS(=O)(=O)c2ccc(Br)cc2)nnc1SC	none (no result: L3MBTL1 inh)
Cc1cc2c(s1)c1cnn(Cc3c(F)cc(F)cc3F)c(=O)c1n2C	none (no result: HP1b binding inh, L3MBTL1 inh, G9a block, BAZ2B block)
CCc1nnc(NC(=O)CN2CCN(c3nc(-c4ccccc4)cs3)CC2)s1	G9a block 50.1µM, BAZ2B block inconclusive, JMJD2A Tudor inconclusive
Cn1c(SCC(=O)NNC(=S)Nc2ccccc2)nnc1-c1ccncc1	G9a block 71µM (no result: HP1b binding inh, L3MBTL1 inh, JMJD2A Tudor)
CC1CCC2(CC1)NC(=O)N(CC(=O)Nc1nc(-c3ccc(F)cc3)cs1)C2=O (centres undefined)	G9a block 50µM (no result: L3MBTL1 inh)
CCN(CC)c1nn2c(=O)c(C(=O)NCCc3ccc(C)cc3)cnc2s1	none (no result: L3MBTL1 inh)
Cc1ccc(-n2c(C)cc(/C=N/NC(=O)c3ccncc3)c2C)c(C)c1	G9a block inconclusive, BAZ2B block 45µM, JMJD2A Tudor inconclusive
